Laboratory results as given in PubChem BioAssay (NCI).
Values joined by “and” are separate entries in the source; they are usually repeats but may differ in a detail not shown here. Identical values can stand only once. Compounds without any hit were thinned out: in the full panel of roughly 79,000, 15% have a hit. Some structures have more than one record in an assay (separate samples or runs), and their calls can disagree. Active and inactive are the calls of the source. No stated cut-off is given here; in the data, active means growth inhibition above about 70%; inactive means the rest.

Legend:
[1] = NCI Yeast Anticancer Drug Screen. Data for the rad52 strain (AID 147);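 further: 0% = growth of vehicle-treated control cultures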; settings: S. cerevisiae rad52 mutant growth inhibition, stronger effect = higher value
Procedure, shortened: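 DNA repair-defective yeast; compound exposure; growth scored against vehicle controls.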

[2] = NCI Yeast Anticancer Drug Screen. Data for the wt1 strain (AID 149);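 further: 0% = growth of vehicle-treated wt1 cultures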; settings: S. cerevisiae wt1 strain (SPY 50644) growth inhibition, stronger effect = higher value
Procedure, shortened: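 Using yeast strain wt1, compound-induced growth inhibition was determined against vehicle-treated cultures.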

[3] = NCI Yeast Anticancer Drug Screen. Data for the rad50EPP+ strain (AID 151);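 further: 0% = growth of vehicle-treated control cultures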; settings: S. cerevisiae rad50 mutant strain, stronger effect = higher value
Procedure, shortened: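 rad50EPP+ yeast treated with test compounds. Readout: growth vs vehicle control.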

[4] = NCI Yeast Anticancer Drug Screen. Data for the rad50 strain (AID 155);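 further: 0% = growth of vehicle-only cultures of the same strain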; settings: S. cerevisiae rad50 strain growth inhibition, stronger effect = higher value
Procedure, shortened: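 Relative growth inhibition (compound vs vehicle) was measured in yeast with a defined repair-gene alteration.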

[5] = NCI Yeast Anticancer Drug Screen. Data for the mec2-1 strain (AID 157); settings: S. cerevisiae mec2-1 strain, stronger effect = higher value
Procedure, shortened: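 Growth inhibition is read against vehicle-treated controls after compound exposure of the mec2-1 yeast strain, which is defective in DNA damage repair or cell cycle control.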

[6] = NCI Yeast Anticancer Drug Screen. Data for the rad14 strain (AID 159);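 further: 0% = growth of vehicle-treated control cultures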; settings: S. cerevisiae rad14 strain growth inhibition, stronger effect = higher value
Procedure, shortened: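 Screen for anticancer potential: a yeast strain altered in DNA damage repair is grown with compound, and reduced growth is quantified against vehicle controls.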

[7] = NCI Yeast Anticancer Drug Screen. Data for the sgs1 mgt1 strain (AID 161);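 further: 0% = growth of cultures given vehicle only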; settings: S. cerevisiae sgs1 mgt1 strain, stronger effect = higher value
Procedure, shortened: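 Yeast cells carrying a defined DNA-repair defect were exposed to test compounds. Growth inhibition was measured relative to vehicle-treated controls.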

[8] = NCI Yeast Anticancer Drug Screen. Data for the CLN2oe strain (AID 163);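 further: 0% = growth of vehicle-only control cultures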; settings: S. cerevisiae CLN2oe strain, stronger effect = higher value
Procedure, shortened: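 Compound-treated yeast; growth vs vehicle ctrl = % inhibition. Genetically altered strain (cell-cycle control).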

[9] = NCI Yeast Anticancer Drug Screen. Data for the cln2 rad14 strain (AID 165);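 further: 0% = growth equal to vehicle treated cultures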; settings: S. cerevisiae cln2 rad14 strain, stronger effect = higher value
Procedure, shortened: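 Growth inhibition, relative to vehicle-treated controls, is the read-out. The test organism is a yeast strain with defined genetic alterations, cln2 rad14.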

[10] = NCI Yeast Anticancer Drug Screen. Data for the bub3 strain (AID 167); settings: S. cerevisiae bub3 mutant strain, stronger effect = higher value
Procedure, shortened: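 Screening used yeast with an engineered genetic alteration affecting cell cycle control. Compound-exposed cultures were compared with vehicle cultures, and reduced growth was taken as inhibition.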

[11] = NCI Yeast Anticancer Drug Screen. Data for the wt2 strain (AID 169);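 further: 0% = growth of vehicle-treated yeast cultures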; settings: S. cerevisiae wt2 strain growth inhibition, stronger effect = higher value
Procedure, shortened: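 Compound exposure of yeast; growth compared with vehicle controls; inhibition reported.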

[12] = NCI Yeast Anticancer Drug Screen. Data for the mlh1 strain (AID 171);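 further: 0% = growth of vehicle-treated control cultures of the same strain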; settings: S. cerevisiae mlh1 strain growth inhibition, stronger effect = higher value
Procedure, shortened: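 Compounds are applied to a genetically altered yeast strain, and its growth is compared with that of vehicle-treated cultures to give percent inhibition.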

[13] = NCI Yeast Anticancer Drug Screen. Data for the sgs1 strain (AID 173);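 further: 0% = growth of vehicle-only control cultures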; settings: S. cerevisiae sgs1 mutant, stronger effect = higher value
Procedure, shortened: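 Compounds applied to genetically altered yeast; growth compared with vehicle-treated cultures to give % inhibition.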

[14] = NCI Yeast Anticancer Drug Screen. Data for the mlh1 rad18 strain (AID 175); settings: S. cerevisiae mlh1 rad18 strain growth inhibition, stronger effect = higher value
Procedure, shortened: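 Cells of a genetically altered yeast strain, deficient in DNA damage repair, were treated with compound. Their growth was then compared with that of vehicle-treated cultures to give inhibition.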

[15] = NCI Yeast Anticancer Drug Screen. Data for the rad18 strain (AID 177); settings: S. cerevisiae rad18 mutant growth inhibition, stronger effect = higher value
Procedure, shortened: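 Compounds are applied to a repair-deficient yeast strain, and growth is compared with that of vehicle-treated cultures to give percent inhibition.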

[16] = at 5.0 µM (retest, dose inferred, filed as 0.5)
[17] = at 50.0 µM (retest, dose inferred, filed as 5.0)

Measured: growth inhibition

CC(C)c1cccc(O)c(=O)c1
40% (inactive) and 99% (active): [14]; [17]
47% (inactive) and 100% (active): [5]; [17]
inactive: [1]; at 1.2 µM 2% | [1]; at 3.7 µM -3% | [1]; at 11.0 µM 0% | [1]; at 33.0 µM 18% | [2]; at 1.2 µM -1% | [2]; at 3.7 µM -1% | [2]; at 11.0 µM -1% | [2]; at 33.0 µM 38% | [3]; at 1.2 µM 5% | [3]; at 3.7 µM 8% | [3]; at 11.0 µM -20% | [3]; at 33.0 µM 13% | [4]; at 1.2 µM -7% | [4]; at 3.7 µM -9% | [4]; [16] -1% and 2% | [4]; at 11.0 µM -8% | [4]; at 33.0 µM 27% | [5]; at 1.2 µM -1% | [5]; at 3.7 µM 2% | [5]; [16] -43% and 0% | [5]; at 11.0 µM 6% | [5]; at 33.0 µM 47% | [6]; at 1.2 µM 6% | [6]; at 3.7 µM 4% | [6]; at 11.0 µM 9% | [7]; [16] -2% and 9% | [8]; at 1.2 µM 3% | [8]; at 3.7 µM 4% | [8]; at 11.0 µM 2% | [8]; at 33.0 µM 25% | [9]; [16] -4% and 4% | [10]; at 1.2 µM 5% | [10]; at 3.7 µM -2% | [10]; [16] -7% and 0% | [10]; at 11.0 µM -4% | [10]; at 33.0 µM 13% | [11]; at 1.2 µM 9% | [11]; at 3.7 µM 14% | [11]; at 11.0 µM 13% | [12]; at 1.2 µM -6% | [12]; at 3.7 µM -1% | [12]; at 11.0 µM 2% | [12]; at 33.0 µM 46% | [13]; at 1.2 µM -3% | [13]; at 3.7 µM -11% | [13]; at 11.0 µM -1% | [13]; at 33.0 µM 60% | [14]; [16] -3% and 7% | [15]; at 1.2 µM -6% | [15]; at 3.7 µM 1% | [15]; at 11.0 µM 2% | [15]; at 33.0 µM 18%
12% (inactive) and 99% (active): [9]; [17]
18% (inactive) and 99% (active): [10]; [17]
active: [1]; at 100.0 µM 99% | [2]; at 100.0 µM 98% | [3]; at 100.0 µM 98% | [4]; at 50.0 µM 98.5% and 92.5% | [4]; at 100.0 µM 98% | [5]; at 50.0 µM 99% and 94.2% | [5]; at 100.0 µM 98% | [6]; at 33.0 µM 74% | [6]; at 100.0 µM 99% | [7]; at 50.0 µM 93.9% and 93.2% | [8]; at 100.0 µM 98% | [9]; at 50.0 µM 96.3% and 89.7% | [10]; at 50.0 µM 99.3% and 93.2% | [10]; at 100.0 µM 98% | [11]; at 33.0 µM 70% | [11]; at 100.0 µM 99% | [12]; at 100.0 µM 99% | [13]; at 100.0 µM 98% | [14]; at 50.0 µM 98.4% and 91.7% | [15]; at 100.0 µM 98%
36% (inactive) and 99% (active): [7]; [17]
52% (inactive) and 99% (active): [4]; [17]
